Test system: Vero E6 infected with SARS-CoV-2
Assay: inhibition of SARS-CoV-2 cytopathic effect; higher = more antiviral protection, active = above 15
Conditions: 48 h

Measured: inhibition of SARS-CoV-2 cytopathic effect

CN1C(C(=O)Nc2ccccn2)=C(O)c2sc(Cl)cc2S1(=O)=O [lornoxicam]
inactive: 1 nM -2.9% | 8.33 nM -0.66% | 100 nM -1.36% | 833.33 nM 0.9% | 10000 nM -0.69%

CCN(CC)S(=O)(=O)c1ccc(C(=O)O)cc1 [etebenecid]
inactive: 1 nM -3.2% | 8.33 nM 1.54% | 100 nM 0.48% | 833.33 nM 1.89% | 10000 nM 2.73%

CN1CCc2cc3c(cc2[C@H]1[C@@H]1OC(=O)c2c1ccc1c2OCO1)OCO3 [bicuculline-(+)]
inactive: 1 nM 0.45% | 8.33 nM 1.6% | 100 nM 0.39% | 833.33 nM 0.32% | 10000 nM 0.5%

c1cc(CN2CCCCC2)cc(OCCCNc2nc3ccccc3s2)c1 [zolantidine]
inactive: 1 nM 0.78% | 8.33 nM 3.51% | 100 nM 1.37% | 833.33 nM 4.09% | 10000 nM 4.6%

[Cl][Ti][Cl].c1cc[cH-]c1.c1cc[cH-]c1 [titanocene-dichloride]
inactive: 1 nM 3.56% | 8.33 nM -0.14% | 100 nM 1.81% | 833.33 nM -1.85% | 10000 nM 0.26%

O=C(O)C[CH2][Ge](=[O])[O][Ge](=[O])[CH2]CC(=O)O [propagermanium]
inactive: 1 nM -0.42% | 8.33 nM 1.44% | 100 nM 3.85% | 833.33 nM -0.73% | 10000 nM -2.33%

CN1[C@H]2C[C@H](OC(=O)[C@H](CO)c3ccccc3)C[C@@H]1[C@@H](O)C2 [anisodamine]
inactive: 1 nM 1.04% | 8.33 nM 2.56% | 100 nM 3.99% | 833.33 nM 5.76% | 10000 nM 3.66%

C[C@@H]1NC(=O)[C@@H](N)CNC(=O)[C@H](C2CCNC(=N)N2)NC(=O)/C(=C/NC(N)=O)NC(=O)[C@H](CNC(=O)CC(N)CCCN)NC1=O.N=C1NCC[C@H]([C@@H]2NC(=O)/C(=C/NC(N)=O)NC(=O)[C@H](CNC(=O)C[C@@H](N)CCCN)NC(=O)[C@H](CO)NC(=O)[C@@H](N)CNC2=O)N1 [capreomycin]
inactive: 1 nM 0.56% | 8.33 nM -0.28% | 100 nM -1.08% | 833.33 nM 0.24% | 10000 nM 2.53%

CNC(=S)C1(c2ccccn2)CCCS1 (stereo not given) [picartamide]
inactive: 1 nM -4.38% | 8.33 nM 0.23% | 100 nM -0.26% | 833.33 nM 2.39% | 10000 nM 6.75%

O=C(O)CCCCCCNC1c2ccccc2CCc2ccccc21 [amineptine]
inactive: 1 nM -0.8% | 8.33 nM -0.3% | 100 nM -1.15% | 833.33 nM -1.42% | 10000 nM -0.04%

CCC[C@H](NC(=O)[C@@H]1[C@H]2CCC[C@H]2CN1C(=O)[C@@H](NC(=O)[C@@H](NC(=O)c1cnccn1)C1CCCCC1)C(C)(C)C)C(=O)C(=O)NC1CC1 [telaprevir]
inactive: 1 nM 0.02% | 8.33 nM -0.75% | 100 nM 0.71% | 833.33 nM 5.12% | 10000 nM -2.66%

COc1ccccc1CC(=N)N1C[C@@H]2C(=O)CCC(c3ccccc3)(c3ccccc3)[C@@H]2C1
inactive: 1 nM -0.54% | 8.33 nM 2.21% | 100 nM 1.93% | 833.33 nM 3.76% | 10000 nM -2.17%

CN[C@@H]1[C@@H](O)[C@@H](O[C@@H]2[C@@H](O)[C@H](O[C@H]3OC(CN)=CC[C@H]3N)[C@@H](N)C[C@H]2N)OC[C@]1(C)O [Sisomicin (sulfate)]
inactive: 1 nM 0.02% | 8.33 nM 0.45% | 100 nM 0.885% | 833.33 nM -0.63% | 10000 nM -0.58%

CNC1CCCN(c2c(F)cc3c(=O)c(C(=O)O)cn(C4CC4)c3c2OC)C1 (stereo not given) [balofloxacin]
inactive: 1 nM -2.96% | 8.33 nM 0.66% | 100 nM 1.91% | 833.33 nM 1.72% | 10000 nM 2.43%

COc1ccc(CCc2nc3cc(-c4c(C)noc4C)ccc3n2C[C@H](C)N2CCOCC2)cc1Cl
inactive: 1 nM 0.67% | 8.33 nM 1.61% | 100 nM 0.26% | 833.33 nM -1.13% | 10000 nM 5.31%

CCC(=O)O[C@@](Cc1ccccc1)(c1ccccc1)[C@@H](C)CN(C)C [levopropoxyphene]
inactive: 1 nM 7.6% | 8.33 nM 2.53% | 100 nM 1.97% | 833.33 nM 0.91% | 10000 nM -3.41%

C=CC(=O)N1CCC[C@@H](n2nc(-c3ccc(Oc4ccccc4)cc3)c3c(N)ncnc32)C1 [ibrutinib]
inactive: 1 nM -2.27% | 8.33 nM -1.2% | 100 nM 0.01% | 833.33 nM -0.37% | 10000 nM 1.62%

O=C(O)Cn1nnc(-c2cc(N3CCC(Oc4cc(F)ccc4Br)CC3)no2)n1
inactive: 1 nM -0.51% | 8.33 nM -0.71% | 100 nM 1.39% | 833.33 nM -0.54% | 10000 nM 1.73%

CN1CCCN(C(c2ccccc2)c2ccc(Cl)cc2)CC1 (stereo not given) [homochlorcyclizine]
inactive: 1 nM 2.1% | 8.33 nM 1.84% | 100 nM 1.43% | 833.33 nM -2.39% | 10000 nM -1.32%

CCCC(CCC)C(=O)NCC(N)=O [valrocemide]
inactive: 1 nM 0.41% | 8.33 nM 1.83% | 100 nM 2.6% | 833.33 nM 0.66% | 10000 nM 3.56%

C/C=C1\[C@H]2C=C(C)C[C@]1(N)c1ccc(=O)[nH]c1C2 [(-)-Huperzine A]
inactive: 1 nM 0.37% | 8.33 nM 2.1% | 100 nM 0.96% | 833.33 nM -0.65% | 10000 nM -0.5%

CC(C)Oc1cccc(-n2c(CCc3c[nH]c4ccc(Br)cc34)nc3ccccc3c2=O)c1
inactive: 1 nM -1.06% | 8.33 nM 2.18% | 100 nM 2.14% | 833.33 nM 0.14% | 10000 nM 0.06%

CC/C(=C(/c1ccc(/C=C/C(=O)O)cc1)c1ccc2[nH]ncc2c1)c1ccc(F)cc1Cl
inactive: 1 nM 4.17% | 8.33 nM -1.18% | 100 nM -1.84% | 833.33 nM 0.21% | 10000 nM -0.85%

CCCCCCN(CCCCCC)C(=O)Cc1c(-c2ccc(Cl)cc2)[nH]c2ccc(Cl)cc12
inactive: 1 nM 1.54% | 8.33 nM 2.57% | 100 nM -1.81% | 833.33 nM -0.56% | 10000 nM -0.57%

O=c1n(CC2CO2)c(=O)n(CC2CO2)c(=O)n1CC1CO1 (stereo not given) [teroxirone]
inactive: 1 nM -1.74% | 8.33 nM -0.65% | 100 nM 0.11% | 833.33 nM 0.34% | 10000 nM 9.05%

CCC[C@H](Nc1nc(-c2ccc(NC(=O)NCC)c(OC)c2)ncc1C)c1cccnc1
inactive: 1 nM 0.07% | 8.33 nM -1.4% | 100 nM -1.33% | 833.33 nM -0.69% | 10000 nM -2.7%

Cc1c(S(=O)(=O)O)oc2c1C(=O)C(=O)c1c-2ccc2c1CCCC2(C)C [sodium-tanshinone-II-A-sulfonate]
inactive: 1 nM -6.63% | 8.33 nM -8.06% | 100 nM -4.77% | 833.33 nM -7.14% | 10000 nM -10.1%

O=C(O)[C@@H](S)[C@@H](S)C(=O)O [dimercaptosuccinic-acid]
inactive: 1 nM 0.73% | 8.33 nM -1.78% | 100 nM -1.78% | 833.33 nM -1.02% | 10000 nM -2.75%

NC(=O)CN1CC(O)CC1=O (stereo not given) [oxiracetam]
inactive: 1 nM 1.13% | 8.33 nM 0.12% | 100 nM 0.71% | 833.33 nM 4.22% | 10000 nM 0.29%

CN1CCN(c2cccc3[nH]c(=O)oc23)CC1 [pardoprunox]
inactive: 1 nM 0.73% | 8.33 nM 1.76% | 100 nM 3.14% | 833.33 nM -2.14% | 10000 nM 1.85%

Cc1cnc(Nc2ccc(N3CCN(C)CC3)cc2)nc1Nc1cccc(S(=O)(=O)NC(C)(C)C)c1
inactive: 1 nM -0.35% | 8.33 nM -0.73% | 100 nM 0.51% | 833.33 nM -7.25% | 10000 nM -21.1%

O=C(O)CCCO
inactive: 1 nM 1.65% | 8.33 nM 2.68% | 100 nM 2.71% | 833.33 nM 1.83% | 10000 nM 1.79%

c1ccc2c(Oc3nc(Nc4ccc(N5CCOCC5)cc4)c4ncn(C5CCCCC5)c4n3)cccc2c1 [purmorphamine]
inactive: 1 nM 0.27% | 8.33 nM 1.18% | 100 nM 0.24% | 833.33 nM 2.43% | 10000 nM -5.44%

CC(C)(Oc1ccc(Cl)cc1)C(=O)OCCOC(=O)c1cccnc1 [etofibrate]
inactive: 1 nM 0.78% | 8.33 nM 2.82% | 100 nM 0.41% | 833.33 nM 0.22% | 10000 nM -10.1%

O=[N+]([O-])c1ccc(O)c([N+](=O)[O-])c1 [2,4-dinitrophenol]
inactive: 1 nM 2.74% | 8.33 nM 2.11% | 100 nM 5.04% | 833.33 nM 2.61% | 10000 nM 2.69%

CC(C)C(N)=O [isobutyramide]
inactive: 1 nM 4.35% | 8.33 nM 1.02% | 100 nM 2.22% | 833.33 nM 2.44% | 10000 nM 0.68%

Cc1ccc(C)c(OCCCC(C)(C)C(=O)O)c1 [gemfibrozil]
inactive: 1 nM 0.62% | 8.33 nM -0.19% | 100 nM -0.2% | 833.33 nM 0.31% | 10000 nM -0.46%

CCS(=O)(=O)N(Cc1cccnc1)c1cccc(-c2ccc(C#N)cc2)c1
inactive: 1 nM 1.24% | 8.33 nM 1.74% | 100 nM 1.23% | 833.33 nM 4.38% | 10000 nM 8.38%

CCOC(=O)c1ccc(OCCC2CCN(c3ccc(C)nn3)CC2)cc1 [pirodavir]
inactive: 1 nM 2.32% | 8.33 nM 1.72% | 100 nM 0.34% | 833.33 nM 1.49% | 10000 nM -2.18%

From the supplement of paper PMC13380429
